# The whole screen tested about 340,000 compounds, of which about 1,700 (0.5%) were called active. For the sample, actives were picked, then their nearest neighbours and some compounds at random. Unmarked numbers belong to inactive results. Cut-off read from the data, not from the text of the source: active = inhibition above about 40%; inactive = the rest.
# Target: Cysteine protease ATG4B (Homo sapiens) (UniProt Q9Y4P1)
# Assay: blockers of ATG4B cysteine protease activity – biochemical, fluorescence, uHTS, primary screen (AID 504462)
# Settings: ATG4B cleavage of LC3-PLA2, NBD-HPC fluorescence, 1 h; at 8.33 µM; stronger effect = higher value
# Cysteine protease ATG4B (Homo sapiens), sequence (Q9Y4P1 whole entry, looked up): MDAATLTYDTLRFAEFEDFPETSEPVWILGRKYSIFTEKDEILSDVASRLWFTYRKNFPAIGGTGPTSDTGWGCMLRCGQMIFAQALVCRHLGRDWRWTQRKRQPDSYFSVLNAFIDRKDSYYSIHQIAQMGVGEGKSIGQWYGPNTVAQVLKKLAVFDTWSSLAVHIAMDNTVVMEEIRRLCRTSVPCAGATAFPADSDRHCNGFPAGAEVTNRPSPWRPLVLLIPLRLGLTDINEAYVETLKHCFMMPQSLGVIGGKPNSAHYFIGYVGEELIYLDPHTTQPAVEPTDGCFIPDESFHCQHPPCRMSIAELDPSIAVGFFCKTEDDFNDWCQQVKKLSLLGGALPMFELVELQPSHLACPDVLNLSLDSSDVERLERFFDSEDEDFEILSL
row,Structure (SMILES),inhibition
1,Cc1nn(CC(=O)Nc2ccc(N(C)C)cc2)c(C)c1[N+](=O)[O-],-1.82%
2,O=C(O)CCn1c(SCc2cc(=O)n3ccccc3n2)nc2ccsc2c1=O,-6.86%
3,O=C(Nc1cc(S(=O)(=O)Nc2ccc(Cl)cc2)ccc1O)c1ccc(F)cc1F,13.4%
4,C=CCN1C=C2C(=O)C(C)(OC(=O)CCc3ccccc3)C(=O)C=C2C=C1c1ccc(C#N)cc1 (centres undefined),-3.06%
5,COC(=O)c1c(NC(=O)C2CC(C)=C(C)CC2C(=O)O)sc2c1CCCCC2 (centres undefined),70.5% (active)
6,COc1ccc(/C=C2\CCc3ccccc3C2=O)c(OC)c1OC,41.9% (active)
7,O=C(COc1ccc(Br)cc1F)NCC1(N2CCCCC2)CCCCC1,1.03%
8,O=C1c2ccccc2C(=O)N1CCC(c1ccccc1)c1ccco1 (centres undefined),15.9%
9,CCN1C(=O)/C(=C\N2CCN(c3cccc(Cl)c3)CC2)SC1=S,1.01%
10,CCOC(=O)c1c(-c2ccccc2)oc2ccc(OCC(=O)NN)cc12,-2.49%
11,O=C(CNC(=O)[C@@H]1Cc2ccccc2CN1)NC1CCCCC1,-3.14%
12,CCn1c(SCC(=O)N/N=C/C=C/c2ccccc2[N+](=O)[O-])nnc1-c1ccccc1,1.16%
13,CCC(C)N(C(=O)COC(=O)C1C(C(=O)OC)=C(C)NC(C)=C1C(=O)OC)C1CCS(=O)(=O)C1 (centres undefined),-4.18%
14,Cc1cccc(C=CC(=O)c2ccc(Cl)cc2)c1,-4.71%
15,Cc1c(NC(=S)NCc2ccc(F)cc2)cccc1[N+](=O)[O-],77.1% (active)
16,Cc1cccc(C(=O)N2CCc3c([nH]c4ccccc34)C2CC(C)C)n1 (centres undefined),-9.03%
17,Cc1nc([N+](=O)[O-])nn1C12CC3CC(CC(Br)(C3)C1)C2,2.28%
18,CCN=C1SC(CC(=O)Nc2ccc(C)cc2)C(=O)N1CC (centres undefined),-0.27%
19,NS(=O)(=O)c1ccc(NC(=S)Nc2ccc(Br)c(Cl)c2)cc1,1.95%
20,COCCCNC(=S)NC(=O)c1ccc([N+](=O)[O-])cc1,-7.22%

row,Structure (SMILES),inhibition
1,O=C(CSc1ncn[nH]1)Nc1nc(-c2cccc([N+](=O)[O-])c2)cs1,-6.82%
2,CCOC(=O)c1c(-c2ccccc2)oc2cc(Br)c(O)c(C=O)c12,49.9% (active)
3,O=C(Nc1cccc(Cl)c1N1CCOCC1)c1cccnc1,-5.52%
4,CN1CCN(Cc2nc3cc(NC(=O)COc4ccc([N+](=O)[O-])cc4)ccc3n2C)CC1,-4.73%
5,O=C(NCCc1ccco1)c1ccc(OCc2cn3ccccc3n2)cc1,-8.13%
6,CC1Cc2ccccc2N1C1=CC(=O)CC(C)(C)C1 (centres undefined),-2.3%
7,Cc1ccc(-n2c(SCC(=O)N/N=C/C=C/c3ccccc3[N+](=O)[O-])nc3ccccc3c2=O)cc1,54.4% (active)
8,Fc1ccccc1CNC(=S)Nc1ccc(Cl)cc1,23.2%
9,CCC(C)c1ccc(NC(=S)NCc2ccccn2)cc1 (centres undefined),2.58%
10,CC(C)(CNC(=O)c1cc(=O)[nH]c2ccccc12)N1CCOCC1,-6.8%
11,O=C(CN(C(=O)c1csnn1)c1cccc(Cl)c1)NC1CCCC1,5.82%
12,COc1ccc(/C=N/NC(=O)C2CC2)c(OC)c1OC,-2.43%
13,CC1(C)CC(=O)C=C(NCCCN2CCCC2=O)C1,2.66%
14,COc1ccc(Br)cc1/C=N/Nc1ccc(S(=O)(=O)Nc2ccccc2C(=O)O)cc1[N+](=O)[O-],12.8%
15,FC(F)(F)Oc1ccc(NC(=S)NCc2ccccc2)cc1,40.2% (active)
16,C=CCOC(=O)c1ccccc1C(=O)OCC=C,-32.7%
17,S=C(NCCc1ccccc1)NCc1ccccc1Cl,48.6% (active)
18,O=C(CCN1CCN(c2ccccc2)CC1)NNC(=S)Nc1ccccc1,-1.44%
19,O=C(NCCCO)/C(=C\C=C\c1ccccc1)NC(=O)c1ccccc1Cl,-7.32%
20,CCOCC(=O)Nc1ncc(S(=O)(=O)c2ccc([N+](=O)[O-])cc2)s1,-0.99%

row,Structure (SMILES),inhibition
1,O=C(N/N=C/c1coc2ccccc2c1=O)c1cc2ccccc2o1,61.1% (active)
2,CC(=O)c1ccc(S(=O)(=O)NCc2nnnn2-c2ccccc2)cc1,-3.36%
3,CN(C(=O)c1cccc(NC(=O)Cc2ccc(NC(=O)C3CCN(C(=O)C4CCCCC4)CC3)cc2)c1)C1CCC1,-6.18%
4,CC(C)(C)c1ccc(Oc2ccc(N)cc2)cc1,7.75%
5,CCN1CCN(C(=O)c2ccc(CN(c3ccc(C)c(C)c3)S(C)(=O)=O)cc2)CC1,-3.29%
6,Cc1cccc(NC(=S)Nc2ccc(Cl)c(Cl)c2)c1,41.4% (active)
7,NC(=O)C1CCN(C(=O)c2ccc(F)c(S(=O)(=O)N3CCOCC3)c2)CC1,0.71%
8,O=C1Nc2cc(Cl)c(Cl)cc2N(O)N1c1cc(Cl)cc(Cl)c1,42.3% (active)
9,COc1ccc(/C=N/n2nnnc2N)cc1OC,4.77%
10,COc1cccc(CNc2nc(C(F)(F)F)nc3ccccc23)c1,49% (active)
11,CN(CC(=O)Nc1cccc(F)c1)C(=O)C1CC(=O)N(CCc2ccccc2)C1 (centres undefined),-5.48%
12,Cc1cc(NC(=O)CSc2nc(C(C)C)nc3sc4c(c23)CCC(C)C4)no1 (centres undefined),-8.31%
13,COc1cc2ccccc2cc1C(=O)Nc1ccccc1C,-2.98%
14,CC1=CC2=NC(=O)/C(=C/c3coc4ccccc4c3=O)C(=N)N2O1,-5.2%
15,CCCc1ccc(C(=O)[C@@H]2[C@@H](C(C)=O)N3c4ccc(F)cc4C=C[C@@H]3[C@@]23C(=O)Nc2ccccc23)cc1,7.49%
16,O=C(CNC(=O)c1ccccc1)NCC(=O)OCc1ccc(Cl)cc1,-3.69%
17,O=C1/C(=C/c2cccs2)CCc2ccccc21,15.7%
18,S=C(NCc1ccco1)NCc1ccccc1Cl,13.4%
19,COC(=O)c1c(NC(=O)COC(=O)[C@@H](NS(=O)(=O)c2ccccc2)C(C)C)sc2c1CCC2,71% (active)
